# Results: article PMC7862700, “An all-to-all approach to the identification of sequence-specific readers for epigenetic DNA modifications on cytosine”
# How the values were obtained:
# Test in all cases: DAPPL (digital affinity profiling via proximity ligation, sequencing); 10 mM Tris-HCl pH 7.5, 50 mM NaCl, 1 mM DTT, 4% glycerol, room temperature, 30 min; GST-TFs on glutathione beads, 16-mer random dsDNA library, 0.1% formaldehyde crosslink after washing; high values mean tight binding
# Details in all cases: protein: recombinant; tags: N-terminal GST; dsDNA, one strand shown
# [1] = target: T1, FLI1 (Homo sapiens, UniProt Q01543 1-452)
# T1 sequence: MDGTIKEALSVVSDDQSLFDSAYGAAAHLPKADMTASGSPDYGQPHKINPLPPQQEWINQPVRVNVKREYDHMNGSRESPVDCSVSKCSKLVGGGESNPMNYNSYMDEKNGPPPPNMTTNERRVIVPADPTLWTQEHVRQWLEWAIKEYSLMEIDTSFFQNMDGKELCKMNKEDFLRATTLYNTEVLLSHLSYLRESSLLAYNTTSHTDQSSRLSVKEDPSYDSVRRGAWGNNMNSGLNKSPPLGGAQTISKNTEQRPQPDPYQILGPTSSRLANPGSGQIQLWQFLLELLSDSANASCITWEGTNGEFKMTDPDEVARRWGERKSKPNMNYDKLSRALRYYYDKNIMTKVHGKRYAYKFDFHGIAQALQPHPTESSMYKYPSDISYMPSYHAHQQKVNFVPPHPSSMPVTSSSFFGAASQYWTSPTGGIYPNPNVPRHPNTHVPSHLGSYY
# Outline: (§1)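 The binding signal reported is, for every hexamer, its read frequency for a factor over its read frequency for the tag-only sample. Reads came from pools of yeast-expressed, GST-fused human transcription factors on glutathione beads, barcoded with DNA and mixed with that sample, which were incubated with 200 nmole of a random double-stranded 16-mer DNA library in Tris/NaCl/DTT/glycerol buffer at room temperature for 30 min. After washing, the pools were crosslinked with 0.1% formaldehyde, proximity-ligated with BsaI/T4 ligase for 1 h at 37 °C, PCR-amplified and sequenced on an Illumina NextSeq500.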
# [2] = target: T2, ELK1 (Homo sapiens, UniProt P19419 1-428)
# T2 sequence: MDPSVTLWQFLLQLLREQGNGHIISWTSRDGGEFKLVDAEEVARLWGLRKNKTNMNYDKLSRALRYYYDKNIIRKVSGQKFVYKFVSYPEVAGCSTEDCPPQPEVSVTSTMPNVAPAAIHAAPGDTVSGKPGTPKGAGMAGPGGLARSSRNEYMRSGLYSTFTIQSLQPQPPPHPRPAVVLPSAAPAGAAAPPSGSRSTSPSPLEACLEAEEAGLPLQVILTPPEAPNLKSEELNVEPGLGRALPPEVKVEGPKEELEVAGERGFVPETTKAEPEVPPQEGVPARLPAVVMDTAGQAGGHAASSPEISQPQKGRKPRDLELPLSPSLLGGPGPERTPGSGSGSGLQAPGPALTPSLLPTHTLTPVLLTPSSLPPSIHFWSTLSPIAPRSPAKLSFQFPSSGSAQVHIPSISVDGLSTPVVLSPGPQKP
# Outline: as §1
# [3] = target: T3, GABPA (Homo sapiens, UniProt Q06546 1-454)
# T3 sequence: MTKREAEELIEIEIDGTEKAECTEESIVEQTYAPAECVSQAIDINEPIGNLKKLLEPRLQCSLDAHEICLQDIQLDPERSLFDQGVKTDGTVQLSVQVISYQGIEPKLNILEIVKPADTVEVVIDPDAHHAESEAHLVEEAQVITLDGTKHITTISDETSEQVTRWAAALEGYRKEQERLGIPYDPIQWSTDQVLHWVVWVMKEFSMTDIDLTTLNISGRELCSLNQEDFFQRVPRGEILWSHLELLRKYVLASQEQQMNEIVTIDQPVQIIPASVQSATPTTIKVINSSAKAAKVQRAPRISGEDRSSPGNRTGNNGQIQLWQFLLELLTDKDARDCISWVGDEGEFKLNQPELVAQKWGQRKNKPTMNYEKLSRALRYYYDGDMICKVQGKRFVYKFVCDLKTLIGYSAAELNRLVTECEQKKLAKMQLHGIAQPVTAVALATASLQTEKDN
# Outline: as §1
# [4] = target: ELF1 (Homo sapiens, UniProt P32519 1-619)
# ELF1, sequence (P32519 whole entry): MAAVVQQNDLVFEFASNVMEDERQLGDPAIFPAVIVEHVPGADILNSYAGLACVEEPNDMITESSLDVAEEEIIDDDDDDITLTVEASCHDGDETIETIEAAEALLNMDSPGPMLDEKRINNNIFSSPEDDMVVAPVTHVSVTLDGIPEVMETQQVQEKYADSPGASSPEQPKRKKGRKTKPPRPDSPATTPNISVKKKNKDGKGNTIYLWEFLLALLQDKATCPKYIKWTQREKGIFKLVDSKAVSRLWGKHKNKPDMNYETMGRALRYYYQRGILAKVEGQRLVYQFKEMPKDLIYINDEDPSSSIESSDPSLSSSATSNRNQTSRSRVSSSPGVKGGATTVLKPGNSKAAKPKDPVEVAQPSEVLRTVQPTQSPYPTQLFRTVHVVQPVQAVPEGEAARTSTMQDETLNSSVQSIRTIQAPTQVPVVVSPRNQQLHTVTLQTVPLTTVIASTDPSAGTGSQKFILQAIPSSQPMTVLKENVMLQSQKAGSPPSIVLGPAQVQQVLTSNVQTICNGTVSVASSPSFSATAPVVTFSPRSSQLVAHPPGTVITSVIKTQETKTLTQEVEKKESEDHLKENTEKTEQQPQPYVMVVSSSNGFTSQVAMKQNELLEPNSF
# Outline: as §1
# [5] = target: T4, EHF (Homo sapiens, UniProt Q9NZC4 1-300)
# T4 sequence: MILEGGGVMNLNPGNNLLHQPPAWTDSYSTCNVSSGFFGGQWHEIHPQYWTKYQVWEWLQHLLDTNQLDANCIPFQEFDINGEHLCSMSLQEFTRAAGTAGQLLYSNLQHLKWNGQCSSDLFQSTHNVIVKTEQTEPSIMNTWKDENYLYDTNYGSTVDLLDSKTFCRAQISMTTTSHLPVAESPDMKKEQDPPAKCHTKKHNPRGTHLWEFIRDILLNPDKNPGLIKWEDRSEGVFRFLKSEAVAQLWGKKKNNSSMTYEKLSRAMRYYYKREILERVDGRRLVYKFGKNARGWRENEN
# Outline: as §1
# [6] = target: T5, FEV (Homo sapiens, UniProt Q99581 1-238)
# T5 sequence: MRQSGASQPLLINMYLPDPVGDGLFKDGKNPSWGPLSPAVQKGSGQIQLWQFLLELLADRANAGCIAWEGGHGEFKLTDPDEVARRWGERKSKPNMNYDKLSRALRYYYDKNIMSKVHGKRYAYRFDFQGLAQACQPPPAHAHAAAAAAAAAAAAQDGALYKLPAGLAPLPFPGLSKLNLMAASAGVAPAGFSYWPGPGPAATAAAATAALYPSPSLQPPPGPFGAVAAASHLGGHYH
# Outline: as §1
# [7] = target: ETV5 (Homo sapiens, UniProt P41161 1-510)
# ETV5, sequence (P41161 whole entry): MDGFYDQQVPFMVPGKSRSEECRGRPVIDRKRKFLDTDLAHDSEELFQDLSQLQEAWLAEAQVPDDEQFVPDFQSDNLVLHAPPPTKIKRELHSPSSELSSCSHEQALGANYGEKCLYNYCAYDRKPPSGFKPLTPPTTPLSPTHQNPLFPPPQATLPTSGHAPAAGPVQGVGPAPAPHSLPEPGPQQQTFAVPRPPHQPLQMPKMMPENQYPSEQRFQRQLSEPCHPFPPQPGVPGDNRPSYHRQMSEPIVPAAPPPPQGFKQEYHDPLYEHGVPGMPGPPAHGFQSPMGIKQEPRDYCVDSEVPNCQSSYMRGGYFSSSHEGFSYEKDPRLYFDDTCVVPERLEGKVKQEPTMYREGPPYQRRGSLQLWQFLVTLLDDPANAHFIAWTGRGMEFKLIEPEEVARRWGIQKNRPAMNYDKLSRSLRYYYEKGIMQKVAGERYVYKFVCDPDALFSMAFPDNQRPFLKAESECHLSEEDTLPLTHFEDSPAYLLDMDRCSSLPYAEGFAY
# Outline: as §1
# [8] = target: T6, SPIC (Homo sapiens, UniProt Q8N5J4 1-248)
# T6 sequence: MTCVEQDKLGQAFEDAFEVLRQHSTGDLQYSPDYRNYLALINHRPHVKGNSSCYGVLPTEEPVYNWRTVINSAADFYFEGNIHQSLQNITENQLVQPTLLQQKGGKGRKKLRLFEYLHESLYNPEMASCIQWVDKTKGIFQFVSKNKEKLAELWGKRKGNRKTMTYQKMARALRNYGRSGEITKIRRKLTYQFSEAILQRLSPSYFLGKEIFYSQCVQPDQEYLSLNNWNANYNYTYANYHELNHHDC
# Outline: as §1
# [9] = target: ELF4 (Homo sapiens, UniProt Q99607 1-663)
# ELF4, sequence (Q99607 whole entry): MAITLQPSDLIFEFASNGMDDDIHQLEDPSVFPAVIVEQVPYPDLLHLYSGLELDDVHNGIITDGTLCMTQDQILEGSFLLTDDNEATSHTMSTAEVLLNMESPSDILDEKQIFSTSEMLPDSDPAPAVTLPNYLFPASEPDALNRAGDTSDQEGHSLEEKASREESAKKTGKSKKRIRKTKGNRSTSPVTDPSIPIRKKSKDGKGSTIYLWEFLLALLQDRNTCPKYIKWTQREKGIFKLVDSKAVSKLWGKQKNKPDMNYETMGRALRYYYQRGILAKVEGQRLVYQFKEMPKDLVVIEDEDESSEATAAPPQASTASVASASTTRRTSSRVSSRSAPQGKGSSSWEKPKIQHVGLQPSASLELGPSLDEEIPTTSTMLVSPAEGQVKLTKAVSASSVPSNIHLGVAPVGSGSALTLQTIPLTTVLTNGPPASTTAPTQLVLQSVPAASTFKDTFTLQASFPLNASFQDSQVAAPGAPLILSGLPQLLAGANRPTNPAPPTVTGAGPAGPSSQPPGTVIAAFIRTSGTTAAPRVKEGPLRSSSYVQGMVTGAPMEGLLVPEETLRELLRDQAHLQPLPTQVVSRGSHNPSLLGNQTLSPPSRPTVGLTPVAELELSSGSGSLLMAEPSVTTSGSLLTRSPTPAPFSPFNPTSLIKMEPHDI
# Outline: as §1
# [10] = target: ETV1 (Homo sapiens, UniProt P50549 1-477)
# ETV1, sequence (P50549 whole entry): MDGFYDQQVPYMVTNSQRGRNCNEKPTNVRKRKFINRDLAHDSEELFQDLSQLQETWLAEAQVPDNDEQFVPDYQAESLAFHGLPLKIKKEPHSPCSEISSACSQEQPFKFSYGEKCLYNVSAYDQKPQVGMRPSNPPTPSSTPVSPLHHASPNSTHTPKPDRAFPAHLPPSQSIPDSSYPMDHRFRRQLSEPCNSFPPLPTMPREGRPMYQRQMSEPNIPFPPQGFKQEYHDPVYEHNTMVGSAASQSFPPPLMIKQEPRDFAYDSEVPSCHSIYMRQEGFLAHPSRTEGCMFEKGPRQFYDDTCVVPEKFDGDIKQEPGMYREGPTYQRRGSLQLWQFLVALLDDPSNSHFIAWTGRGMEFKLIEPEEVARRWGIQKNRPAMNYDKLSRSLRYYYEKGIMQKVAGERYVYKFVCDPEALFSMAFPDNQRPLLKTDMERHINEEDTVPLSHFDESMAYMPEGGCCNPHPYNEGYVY
# Outline: as §1
# [11] = target: T7, ERF (Homo sapiens, UniProt P50548 1-548)
# T7 sequence: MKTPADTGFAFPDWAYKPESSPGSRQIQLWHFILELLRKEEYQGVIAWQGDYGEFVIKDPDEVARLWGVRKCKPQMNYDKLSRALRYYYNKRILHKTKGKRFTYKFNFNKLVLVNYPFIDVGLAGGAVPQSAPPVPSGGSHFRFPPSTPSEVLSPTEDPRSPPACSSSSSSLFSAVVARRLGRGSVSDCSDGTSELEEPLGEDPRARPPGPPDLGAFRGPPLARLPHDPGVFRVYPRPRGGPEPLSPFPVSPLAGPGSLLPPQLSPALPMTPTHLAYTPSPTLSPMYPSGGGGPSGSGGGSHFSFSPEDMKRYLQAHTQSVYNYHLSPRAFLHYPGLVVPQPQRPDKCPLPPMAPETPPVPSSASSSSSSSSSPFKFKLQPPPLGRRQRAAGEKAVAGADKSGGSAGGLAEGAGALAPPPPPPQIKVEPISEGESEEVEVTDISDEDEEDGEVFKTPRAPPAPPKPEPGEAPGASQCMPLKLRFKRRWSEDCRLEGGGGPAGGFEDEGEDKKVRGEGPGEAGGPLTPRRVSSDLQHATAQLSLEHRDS
# Outline: as §1
# [12] = target: T8, ETV3L (Homo sapiens, UniProt Q6ZN32 1-361)
# T8 sequence: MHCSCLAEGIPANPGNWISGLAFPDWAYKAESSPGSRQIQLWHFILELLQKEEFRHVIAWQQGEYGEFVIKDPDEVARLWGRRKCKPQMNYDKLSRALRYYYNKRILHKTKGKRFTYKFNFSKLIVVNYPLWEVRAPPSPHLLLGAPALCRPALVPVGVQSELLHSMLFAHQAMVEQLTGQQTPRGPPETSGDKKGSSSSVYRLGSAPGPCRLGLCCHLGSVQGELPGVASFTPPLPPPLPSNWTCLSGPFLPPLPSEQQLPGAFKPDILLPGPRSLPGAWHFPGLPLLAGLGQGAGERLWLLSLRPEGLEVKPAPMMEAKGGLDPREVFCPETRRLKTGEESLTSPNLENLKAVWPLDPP
# Outline: as §1
# [13] = target: T9, ETS2 (Homo sapiens, UniProt P15036 1-469)
# T9 sequence: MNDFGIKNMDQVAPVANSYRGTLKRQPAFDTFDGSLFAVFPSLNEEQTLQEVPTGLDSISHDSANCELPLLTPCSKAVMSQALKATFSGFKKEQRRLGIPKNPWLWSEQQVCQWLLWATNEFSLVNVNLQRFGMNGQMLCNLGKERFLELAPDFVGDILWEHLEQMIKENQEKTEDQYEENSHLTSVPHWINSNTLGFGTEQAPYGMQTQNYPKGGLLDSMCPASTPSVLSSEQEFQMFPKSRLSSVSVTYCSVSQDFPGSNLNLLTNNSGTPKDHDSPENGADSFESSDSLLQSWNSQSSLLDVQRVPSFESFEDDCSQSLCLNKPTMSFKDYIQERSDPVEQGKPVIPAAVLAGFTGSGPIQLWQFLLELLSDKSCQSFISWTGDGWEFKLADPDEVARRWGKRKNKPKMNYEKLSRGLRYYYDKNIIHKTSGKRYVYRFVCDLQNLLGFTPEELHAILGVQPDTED
# Outline: as §1
# [14] = target: T10, ETV3 (Homo sapiens, UniProt P41162-2 1-143)
# T10 sequence: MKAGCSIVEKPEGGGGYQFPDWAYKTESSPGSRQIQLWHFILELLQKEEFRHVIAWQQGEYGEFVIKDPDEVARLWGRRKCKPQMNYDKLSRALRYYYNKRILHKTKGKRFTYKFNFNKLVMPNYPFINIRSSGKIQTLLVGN
# Outline: as §1
# [15] = target: ETV6 (Homo sapiens, UniProt P41212 1-452)
# ETV6, sequence (P41212 whole entry): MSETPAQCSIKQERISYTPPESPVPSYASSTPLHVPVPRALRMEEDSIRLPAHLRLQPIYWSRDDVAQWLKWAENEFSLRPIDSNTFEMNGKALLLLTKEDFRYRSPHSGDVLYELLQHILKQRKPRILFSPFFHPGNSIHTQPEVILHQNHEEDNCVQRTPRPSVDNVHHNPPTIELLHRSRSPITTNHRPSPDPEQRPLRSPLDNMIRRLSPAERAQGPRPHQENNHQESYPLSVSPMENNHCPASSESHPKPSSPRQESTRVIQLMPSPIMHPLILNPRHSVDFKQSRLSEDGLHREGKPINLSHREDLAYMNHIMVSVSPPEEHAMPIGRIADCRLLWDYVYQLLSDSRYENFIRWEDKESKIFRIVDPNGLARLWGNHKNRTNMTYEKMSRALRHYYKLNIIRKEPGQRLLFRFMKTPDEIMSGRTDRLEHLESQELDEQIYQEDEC
# Outline: as §1
sequence,measurement,setting,value
AAGGCA,binding signal,[1],"1.02 fold enrichment (6-mer frequency, TF over GST control)"
same,binding signal,[2],"1.05 fold enrichment (6-mer frequency, TF over GST control)"
same,binding signal,[3],"1.03 fold enrichment (6-mer frequency, TF over GST control)"
same,binding signal,[4],"1 fold enrichment (6-mer frequency, TF over GST control)"
same,binding signal,[5],"1.09 fold enrichment (6-mer frequency, TF over GST control)"
same,binding signal,[6],"1.07 fold enrichment (6-mer frequency, TF over GST control)"
same,binding signal,[7],"1 fold enrichment (6-mer frequency, TF over GST control)"
same,binding signal,[8],"1.01 fold enrichment (6-mer frequency, TF over GST control)"
same,binding signal,[9],"1.03 fold enrichment (6-mer frequency, TF over GST control)"
same,binding signal,[10],"1.1 fold enrichment (6-mer frequency, TF over GST control)"
same,binding signal,[11],"1.04 fold enrichment (6-mer frequency, TF over GST control)"
same,binding signal,[12],"1.04 fold enrichment (6-mer frequency, TF over GST control)"
same,binding signal,[13],"1.08 fold enrichment (6-mer frequency, TF over GST control)"
same,binding signal,[14],"1.07 fold enrichment (6-mer frequency, TF over GST control)"
same,binding signal,[15],"1.03 fold enrichment (6-mer frequency, TF over GST control)"
